From PubChem BioAssay AID1159580 (chemical genetic matrix, 2015)
Among all 5,500 compounds or so, about 2,000 (36%) were called active. Inconclusive results (about 18%) are left out. No stated cut-off is given here; in the data, active means normalized growth mostly below about 0.91 (no sharp cut-off); inconclusive means no clear call, values can overlap the other calls; inactive means mostly above about 0.92. This is one part of the list.

Assay: chemical genetic growth profiling, strain panel (AID 1159580);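 further: tested at 20 µM; growth read once vehicle control cultures reached saturation at 30 °C; 1 = growth at the plate median or of vehicle wells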
Conditions: growth OD
[1] = S. cerevisiae deletion strains, locus YAR019C, strain CDC15, stronger effect = lower value
[2] = S. cerevisiae deletion strains, locus YBL105C, strain PKC1, stronger effect = lower value
[3] = S. cerevisiae deletion strains, locus YBR135W, strain CKS1, stronger effect = lower value
[4] = S. cerevisiae deletion strains, locus YBR136W, strain MEC1, stronger effect = lower value
[5] = S. cerevisiae deletion strains, locus YBR160W, strain CDC28, stronger effect = lower value
[6] = S. cerevisiae deletion strains, locus YDL017W, strain CDC7, stronger effect = lower value
[7] = S. cerevisiae deletion strains, locus YDL028C, strain MPS1, stronger effect = lower value
[8] = S. cerevisiae deletion strains, locus YDL101C, strain DUN1, stronger effect = lower value
[9] = S. cerevisiae deletion strains, locus YDL108W, strain KIN28, stronger effect = lower value
[10] = S. cerevisiae deletion strains, locus YDL132W, strain cdc53, stronger effect = lower value
[11] = S. cerevisiae deletion strains, locus YDL214C, strain PRR2, stronger effect = lower value
[12] = S. cerevisiae deletion strains, locus YDR052C, strain DBF4, stronger effect = lower value
[13] = S. cerevisiae deletion strains, locus YDR054C, strain cdc34, stronger effect = lower value
[14] = S. cerevisiae deletion strains, locus YDR226W, strain ADK1, stronger effect = lower value
[15] = S. cerevisiae deletion strains, locus YDR477W, strain SNF1, stronger effect = lower value
[16] = S. cerevisiae deletion strains, locus YER123W, strain YCK3, stronger effect = lower value
[17] = S. cerevisiae deletion strains, locus YER133W, strain GLC7, stronger effect = lower value
[18] = S. cerevisiae deletion strains, locus YFL009W, strain cdc4, stronger effect = lower value
[19] = S. cerevisiae deletion strains, locus YFL029C, strain CAK1, stronger effect = lower value
[20] = S. cerevisiae deletion strains, locus YFR003C, strain YPI1, stronger effect = lower value
[21] = S. cerevisiae deletion strains, locus YFR019W, strain FAB1, stronger effect = lower value
[22] = S. cerevisiae deletion strains, locus YFR028C, strain CDC14, stronger effect = lower value
[23] = S. cerevisiae deletion strains, locus YGR040W, strain KSS1, stronger effect = lower value
[24] = S. cerevisiae deletion strains, locus YGR052W, strain FMP48, stronger effect = lower value
[25] = S. cerevisiae deletion strains, locus YGR092W, strain DBF2, stronger effect = lower value
[26] = S. cerevisiae deletion strains, locus YHR030C, strain SLT2, stronger effect = lower value
[27] = S. cerevisiae deletion strains, locus YHR079C, strain IRE1, stronger effect = lower value
[28] = S. cerevisiae deletion strains, locus YHR082C, strain KSP1, stronger effect = lower value
[29] = S. cerevisiae deletion strains, locus YHR205W, strain SCH9, stronger effect = lower value
[30] = S. cerevisiae deletion strains, locus YIL147C, strain SLN1, stronger effect = lower value
[31] = S. cerevisiae deletion strains, locus YJL095W, strain BCK1, stronger effect = lower value
[32] = S. cerevisiae deletion strains, locus YJL128C, strain PBS2, stronger effect = lower value
[33] = S. cerevisiae deletion strains, locus YJL157C, strain FAR1, stronger effect = lower value
[34] = S. cerevisiae deletion strains, locus YJR016C, strain ILV3, stronger effect = lower value
[35] = S. cerevisiae deletion strains, locus YJR066W, strain TOR1 (second series), stronger effect = lower value
[36] = S. cerevisiae deletion strains, locus YJR066W, strain TOR1, stronger effect = lower value
[37] = S. cerevisiae deletion strains, locus YKL048C, strain ELM1, stronger effect = lower value
[38] = S. cerevisiae deletion strains, locus YKL067W, strain YNK1, stronger effect = lower value
[39] = S. cerevisiae deletion strains, locus YKL101W, strain HSL1, stronger effect = lower value
[40] = S. cerevisiae deletion strains, locus YKL193C, strain SDS22, stronger effect = lower value
[41] = S. cerevisiae deletion strains, locus YKL203C, strain TOR2, stronger effect = lower value
[42] = S. cerevisiae deletion strains, locus YLR113W, strain HOG1, stronger effect = lower value
[43] = S. cerevisiae deletion strains, locus YLR133W, strain CKI1, stronger effect = lower value
[44] = S. cerevisiae deletion strains, locus YLR403W, strain SFP1, stronger effect = lower value
[45] = S. cerevisiae deletion strains, locus YML070W, strain DAK1, stronger effect = lower value
[46] = S. cerevisiae deletion strains, locus YMR001C, strain CDC5, stronger effect = lower value
[47] = S. cerevisiae deletion strains, locus YMR205C, strain PFK2 (second series), stronger effect = lower value
[48] = S. cerevisiae deletion strains, locus YMR277W, strain FCP1, stronger effect = lower value
[49] = S. cerevisiae deletion strains, locus YNL006W, strain LST8, stronger effect = lower value
[50] = S. cerevisiae deletion strains, locus YNL020C, strain ARK1, stronger effect = lower value
[51] = S. cerevisiae deletion strains, locus YNL161W, strain CBK1, stronger effect = lower value
[52] = S. cerevisiae deletion strains, locus YNL183C, strain NPR1, stronger effect = lower value
[53] = S. cerevisiae deletion strains, locus YNL207W, strain RIO2, stronger effect = lower value
[54] = S. cerevisiae deletion strains, locus YNL222W, strain SSU72, stronger effect = lower value
[55] = S. cerevisiae deletion strains, locus YNL307C, strain MCK1 (second series), stronger effect = lower value
[56] = S. cerevisiae deletion strains, locus YOL078W, strain AVO1, stronger effect = lower value
[57] = S. cerevisiae deletion strains, locus YOL136C, strain PFK27, stronger effect = lower value
[58] = S. cerevisiae deletion strains, locus YOR061W, strain CKA2, stronger effect = lower value
[59] = S. cerevisiae deletion strains, locus YOR119C, strain RIO1, stronger effect = lower value
[60] = S. cerevisiae deletion strains, locus YOR231W, strain MKK1, stronger effect = lower value
[61] = S. cerevisiae deletion strains, locus YOR329C, strain SCD5, stronger effect = lower value
[62] = S. cerevisiae deletion strains, locus YPL031C, strain PHO85, stronger effect = lower value
[63] = S. cerevisiae deletion strains, locus YPL153C, strain RAD53, stronger effect = lower value
[64] = S. cerevisiae deletion strains, locus YPL204W, strain HRR25, stronger effect = lower value
[65] = S. cerevisiae deletion strains, locus YPL209C, strain IPL1, stronger effect = lower value
[66] = S. cerevisiae deletion strains, locus YPL256C, strain CLN2, stronger effect = lower value
[67] = S. cerevisiae deletion strains, locus YPR025C, strain CCL1, stronger effect = lower value
[68] = S. cerevisiae deletion strains, locus YPR106W, strain ISR1, stronger effect = lower value
[69] = S. cerevisiae deletion strains, locus YPR111W, strain DBF20, stronger effect = lower value
[70] = S. cerevisiae deletion strains, strain NNK1, stronger effect = lower value
[71] = S. cerevisiae deletion strains, strain TSCII, stronger effect = lower value

Measured: normalized growth

Cc1nn(Cc2cccc(C(=O)O/N=C(/N)c3ccc(Cl)cc3)c2)c(C)c1Br
inactive: [1] 0.982 | [2] 0.978 | [3] 0.971 | [4] 0.977 | [5] 0.973 | [6] 0.974 | [7] 0.981 | [8] 0.987 | [9] 0.972 | [10] 0.979 | [11] 0.972 | [12] 0.98 | [13] 0.973 | [14] 0.978 | [15] 0.915 | [16] 0.929 | [17] 0.953 | [18] 0.965 | [19] 0.991 | [20] 0.982 | [21] 0.974 | [22] 0.962 | [23] 0.93 | [24] 1.03 | [25] 0.978 | [26] 1.01 | [27] 1.1 | [28] 1.07 | [29] 0.999 | [30] 0.984 | [31] 0.932 | [32] 1.01 | [33] 0.985 | [34] 0.977 | [35] 0.954 | [36] 1.08 | [37] 0.968 | [38] 0.958 | [39] 0.924 | [40] 0.98 | [41] 1.02 | [42] 0.915 | [43] 0.972 | [44] 0.93 | [45] 0.947 | [46] 0.983 | [47] 0.965 | [48] 0.973 | [49] 0.99 | [50] 0.972 | [51] 0.984 | [52] 0.997 | [53] 0.984 | [54] 0.979 | [55] 1 | [56] 0.977 | [57] 0.955 | [58] 0.955 | [59] 1.01 | [60] 0.927 | [61] 0.98 | [62] 0.929 | [63] 0.81 | [64] 0.942 | [65] 0.987 | [66] 1.03 | [67] 0.978 | [68] 0.99 | [69] 0.995 | [70] 0.998 | [71] 0.987

N/C(=N/OC(=O)c1ccccc1Cl)c1cccc(CS(=O)(=O)c2ccc(Cl)cc2)c1
inactive: [1] 0.993 | [2] 0.975 | [3] 0.981 | [4] 0.986 | [5] 0.981 | [6] 0.984 | [7] 0.991 | [8] 0.982 | [9] 0.986 | [10] 0.984 | [11] 1.04 | [12] 0.981 | [13] 0.984 | [14] 0.981 | [15] 0.997 | [16] 0.995 | [17] 1 | [18] 0.98 | [19] 0.985 | [20] 0.977 | [21] 1.01 | [22] 0.99 | [23] 1 | [24] 1.02 | [25] 0.974 | [26] 1.12 | [27] 1.09 | [28] 1.13 | [29] 0.984 | [30] 0.988 | [31] 0.973 | [32] 0.985 | [33] 1.01 | [34] 0.999 | [35] 0.982 | [36] 1.07 | [37] 0.996 | [38] 1.01 | [39] 1.01 | [40] 0.983 | [41] 1.07 | [42] 0.996 | [43] 1.02 | [44] 0.987 | [45] 1.02 | [46] 0.986 | [47] 1 | [48] 0.99 | [49] 0.994 | [50] 1.02 | [51] 0.988 | [52] 1.04 | [53] 0.98 | [54] 0.981 | [55] 0.968 | [56] 0.986 | [57] 1.03 | [58] 1.01 | [59] 1.08 | [60] 1.01 | [61] 0.994 | [62] 1.01 | [63] 0.994 | [64] 1 | [65] 0.981 | [67] 0.988 | [68] 1 | [69] 0.988 | [70] 0.99 | [71] 0.988
active: [66] 1.2 [resistant]

N/C(=N/OC(=O)C(Cl)Cl)c1cccc(Cl)c1Cl
inactive: S. cerevisiae deletion strains, locus YAL013W, strain DEP1, stronger effect = lower value 1.02 | S. cerevisiae deletion strains, locus YBR229C, strain ROT2, stronger effect = lower value 0.978 | [8] 0.943 | S. cerevisiae deletion strains, locus YDR150W, strain NUM1, stronger effect = lower value 1 | S. cerevisiae deletion strains, locus YEL061C, strain CIN8, stronger effect = lower value 0.997 | S. cerevisiae deletion strains, locus YGR078C, strain PAC10, stronger effect = lower value 0.973 | [26] 0.94 | S. cerevisiae deletion strains, locus YHR087W, strain rtc3, stronger effect = lower value 0.971 | S. cerevisiae deletion strains, locus YJR043C, strain POL32, stronger effect = lower value 0.979 | S. cerevisiae deletion strains, locus YJR075W, strain HOC1, stronger effect = lower value 0.925 | S. cerevisiae deletion strains, locus YKL190W, strain CNB1, stronger effect = lower value 0.982 | S. cerevisiae deletion strains, locus YLR039C, strain RIC1, stronger effect = lower value 0.936 | S. cerevisiae deletion strains, locus YLR058C, strain SHM2 (second series), stronger effect = lower value 0.968 | S. cerevisiae deletion strains, locus YLR085C, strain ARP6, stronger effect = lower value 1.04 | S. cerevisiae deletion strains, locus YLR262C, strain YPT6, stronger effect = lower value 0.921 | S. cerevisiae deletion strains, locus YML094W, strain GIM5, stronger effect = lower value 1.03 | S. cerevisiae deletion strains, locus YMR219W, strain ESC1, stronger effect = lower value 0.984 | S. cerevisiae deletion strains, locus YMR263W, strain SAP30, stronger effect = lower value 0.992 | S. cerevisiae deletion strains, locus YNL153C, strain GIM3, stronger effect = lower value 1.01 | S. cerevisiae deletion strains, locus YNL298W, strain CLA4 (second series), stronger effect = lower value 0.965 | S. cerevisiae deletion strains, locus YNL322C, strain KRE1, stronger effect = lower value 0.98 | S. cerevisiae deletion strains, locus YNR030W, strain Alg12, stronger effect = lower value 1 | S. cerevisiae deletion strains, locus YOL006C, strain TOP1, stronger effect = lower value 0.939 | S. cerevisiae deletion strains, locus YPL055C, strain LGE1, stronger effect = lower value 1.03 | S. cerevisiae deletion strains, locus YPL241C, strain CIN2, stronger effect = lower value 0.907 | S. cerevisiae deletion strains, locus YPR135W, strain CTF4, stronger effect = lower value 1.22 | S. cerevisiae strains, strain wild type, stronger effect = lower value 0.972

N/C(=N/OC(=O)c1ccccc1Cl)c1ccc2nonc2c1
inactive: [1] 0.967 | [2] 0.963 | [3] 0.962 | [4] 0.966 | [5] 0.959 | [6] 0.968 | [7] 0.964 | [8] 0.977 | [9] 0.973 | [10] 0.958 | [11] 0.978 | [12] 0.976 | [13] 0.95 | [14] 0.975 | [15] 0.989 | [16] 0.977 | [17] 0.961 | [18] 0.965 | [19] 0.963 | [20] 0.972 | [21] 0.956 | [22] 0.977 | [23] 0.976 | [24] 1.05 | [25] 0.847 | [27] 0.963 | [28] 1.01 | [29] 0.971 | [30] 0.96 | [31] 0.904 | [32] 0.985 | [33] 0.977 | [34] 0.966 | [35] 0.915 | [36] 0.947 | [37] 0.985 | [38] 0.986 | [39] 0.991 | [40] 0.965 | [41] 1.01 | [42] 0.96 | [43] 0.994 | [44] 0.96 | [45] 0.99 | [46] 0.97 | [47] 0.984 | [48] 0.963 | [49] 0.974 | [50] 0.98 | [51] 0.973 | [52] 0.955 | [53] 0.964 | [54] 0.968 | [55] 0.982 | [56] 0.972 | [57] 0.983 | [58] 0.985 | [59] 1.07 | [60] 0.96 | [61] 0.97 | [62] 0.966 | [63] 0.959 | [64] 0.95 | [65] 0.968 | [66] 0.963 | [67] 0.962 | [68] 0.981 | [69] 0.974 | [70] 0.98 | [71] 0.962
active: [26] 0.825
